This note sets out measurements from PubChem BioAssay.

SMILES strings stand for the structures.

The first test deals with Lefty1. As to the kind of experiment: Lefty1 binders on small-molecule microarrays, primary screen, biochemical, small-molecule microarray, 635/667 nm fluorescence (AID 1139). The settings on record: small-molecule microarray binding, fluorescence 635/667; higher = more signal.
In the case of `CO[C@H]1COC(=O)CC=C[C@@H](C)COC(=O)[C@@H](C)NC(=O)CC=C[C@@H]1C`, the composite z-score was 1.73.
As to `C=C[C@H](OC)[C@@H](OC(=O)Nc1ccc(SC)cc1)c1ccc(O)c(F)c1`, the composite z-score was -0.0871.
On the same count and under the same terms, under `[N-]=[N+]=NCc1ccccc1C[C@@]1(C(=O)N2CCOCC2)N=C(c2ccc(OCCCO)cc2)O[C@@H]1c1ccccc1N=[N+]=[N-]` stands -0.123.
The molecule `[N-]=[N+]=NCc1ccccc1C[C@@]1(C(=O)O)N=C(c2ccc(OCCCO)cc2)O[C@@H]1c1ccccc1N=[N+]=[N-]` had a composite z-score of 0.42.
The same measure, in the same setting: under `CSCC[C@@H]1NC(=O)CC=C[C@@H](C)COC(=O)[C@H](CCSC)NC(=O)CC=C[C@@H](C)COC1=O` stands 0.531; under `C=C(COC)/C(=C/C[C@@H](OC(C)=O)c1cccc(OCCO)c1)c1cc(C(=O)OC)ccc1OC`, 0.499.
As for `CCOC(=O)C[C@H]1[C@H](OC(=O)c2cc3ccccc3oc2=O)[C@@H](NC(=O)C2CCCCC2)c2cc(OCCCO)ccc2N1C(=O)c1ccc2ccccc2n1`, the composite z-score turned out to be 0.522.
Regarding `C=C(COC)C(=O)CC[C@H](OC(=O)c1ccccc1-c1ccccc1C(=O)O)c1cccc(OCCO)c1`, the composite z-score was 1.65.
Same read-out and setting: with `C=CC[C@]1(C(=O)OC)N=C(c2ccc(OCCCO)cc2)O[C@H]1c1ccccc1CN=[N+]=[N-]` the figure was -0.525.

The test system of a further test is wheat germ agglutinin (Triticum aestivum), Alexa647-labelled. As to the kind of experiment: wheat germ agglutinin binders on compound microarrays, profiling panel, artefact control for SMM control-protein annotation, biochemical, small-molecule microarray, 635/667 nm fluorescence (AID 1140).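 Also: score merges 667 nm feature emission with signal to noise over triplicate slides.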 To be noted: WGA-A647 binding, 635 nm fluorescence, higher = more signal.
Consider `O=[N+]([O-])c1ccc(C[n+]2ccc3ccc(O)cc3c2)o1`, for which the composite z-score is 1.12.
Same read-out and setting: under `O=C1O[C@@H](c2ccccc2)[C@@H](c2ccccc2)N2[C@@H](c3ccccc3OCCO)[C@]3(C(=O)Nc4ccc(C#CC5=CCCCC5)cc43)[C@@H](C(=O)O)[C@H]12` stands 1.17; under `CCC#CCN(Cc1ccccc1Br)[C@H](/C=C/c1ccccc1)[C@@H](O)Cc1ccccc1`, -0.518; under `COCCOC(=O)N1C(=O)[C@@]2(c3cc(C#CC4(O)CCCCCC4)ccc31)[C@H](C(=O)N1CCCCCCC1)[C@H]1C(=O)O[C@H](c3ccccc3)[C@H](c3ccccc3)N1[C@@H]2c1ccc(O)cc1`, 1.38.
Regarding `C[N+](C)(C)CCCCNC(=O)[C@@H]1C[C@@H]2C(=O)N3CCC[C@H]3C(=O)N2[C@@H]1c1cccc(OCCO)c1`, the composite z-score was -0.392.
`C=CCN1C(=O)[C@]2(O[C@H](CCn3cc(CCO)nn3)[C@@H]([Si](C)(C)c3ccc(OC)cc3)[C@@H]2C)c2cc(NC(=O)c3ccc(OC)cc3)ccc21` yielded a composite z-score of 0.816.
Same read-out and setting: under `CO[C@H]1COC(=O)[C@@H](Cc2ccccc2)NC(=O)[C@@H](C)COC(=O)CC=C[C@@H]1C` stands -0.744; under `O=C1C2C=CC(C(O)c3ccccc3)N(n3cnnc3)C2C(=O)N1Cc1ccccc1` (centres undefined), -0.164; under `C=C(COC)/C(=C/C[C@@H](OC(=O)c1ccncc1)c1ccc(OCCO)cc1)c1cc(C(=O)OC)ccc1OC`, 1.3.
In the case of `O=C1C[C@@](C(=O)NCCN2CCOCC2)(c2ccc([N+](=O)[O-])cc2)[C@@H](c2ccc(CO)cc2)N1C1CCCCC1`, the composite z-score was 0.43.
As for `COc1ccc(NN2C(C(O)c3cc(OC)c(OC)c(OC)c3)C=CC3C(=O)N(C4CCCCC4)C(=O)C32)cc1` (centres undefined), the composite z-score is 1.22.
`C=C(C)[C@@H]1CC=C(C(O)C2C=CC3C(=O)NC(=O)C3N2Nc2ccccn2)CC1` (some centres undefined) yielded a composite z-score of 0.842.
In turn, `O=C1OCCC/C=C\[C@H]2OC34C=CCN(CCN5CCOCC5)C(=O)[C@H]3N(CCCCCO)C(=O)[C@@H]4C12` (some centres undefined) registered a composite z-score of -0.858.
As for `NC(=O)NCC#Cc1ccc2c(c1)[C@]1(C(=O)N2)[C@H](C(N)=O)[C@H]2C(=O)O[C@H](c3ccccc3)[C@H](c3ccccc3)N2[C@@H]1c1ccccc1OCCO`, the composite z-score turned out to be 0.174.
Molecule `COc1ccc([Si](C)(C)[C@H]2[C@H](CCO)O[C@@]3(C(=O)N(Cc4ccccc4)c4ccc(N5C(=O)c6cccc7cccc5c67)cc43)[C@@H]2C)cc1` returned a composite z-score of 0.641.
The molecule `CN(C)c1ccc(C(O)C2C=CC3C(=O)NC(=O)C3N2Nc2ccc(Cl)cc2Cl)cc1` (centres undefined) gave a composite z-score of 0.5.
`COC(=O)C(CC#Cc1ccc2c(c1)[C@]1(C(=O)N2)[C@H](C(=O)N2CCCCCCC2)[C@H]2C(=O)O[C@H](c3ccccc3)[C@H](c3ccccc3)N2[C@@H]1c1ccc(O)cc1)C(=O)OC` yielded a composite z-score of -1.42.
`C=CCNC(=O)[C@@H]1[C@H]2C(=O)O[C@H](c3ccccc3)[C@H](c3ccccc3)N2[C@H](c2ccc(OCCO)cc2)[C@@]12C(=O)N(C(=O)OCCOC)c1ccc(C#CC3(O)CCCCCC3)cc12` gave a composite z-score of 1.15.
The same measure, in the same setting: with `CC(C)[Si]1(C(C)C)O[C@@H](c2ccccc2)c2cc(C3CC3)nc(-c3ccc(Oc4ccccc4)cc3)c21` the figure was -1.33.
Molecule `[N-]=[N+]=NCc1ccccc1C[C@]1(C(=O)N2CCCCC2)N=C(c2ccc(OCCCO)cc2)O[C@H]1c1ccccc1CN=[N+]=[N-]` came in with a composite z-score of 0.59.
